# Compound activity deposited in PubChem BioAssay by National Center for Advancing Translational Sciences (NCATS).
# SARS PLP yeast: SARS-CoV PLP inhibition in yeast; S. cerevisiae expressing SARS-CoV PLpro, growth rescue; Potency, µM (top dose mostly 32.9 µM), without a hit: at the highest dose activity, positive = growth rescue, hits mostly activators; 330,000 compounds, 0.19% hits; AID 485353; calls by dose curve; also: 0% is about no effect; nearly all actives have a fitted effect of over 55% in size
# Sm TGR inh: inhibitors of Schistosoma mansoni thioredoxin glutathione reductase; Q962Y6; purified TGR, DTNB reduction, TNB absorbance 405 nm; Potency, µM (titrated, usually from 114 µM), for inactives: at the top dose activity change, negative = inhibition, actives largely listed as inhibitors; 360,000 compounds, 3% hits; AID 485364; active = well fitted inhibition curve with a large enough effect; inconclusive = small, poorly fitted or top-dose-only effect; inactive = no such curve, though single readings can be large or run the other way; also: % is scaled to controls: 0 for no effect and ±100 for the full control effect; nearly all actives have a fitted effect of over 60% in size
#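 TGR 20 nM + NADPH 100 uM (dispensed conc.), cpd preinc 15 min RT; start with NADPH (500 uM addition) then DTNB (15 mM addition). Kinetic TNB absorbance, 405 nm filter. Four-parameter Hill fit across titration.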
# * = called active by the depositor; ? = inconclusive; nt = not tested or not shown. In the library only some 3% were active in any assay of this set; here they are far more common. Potency is read from the fitted curve at half-maximal effect.
SMILES,SARS PLP yeast,Sm TGR inh
Cc1ccc(-c2nc(S(=O)(=O)c3ccc(C)cc3)c(N3CCOCC3)o2)cc1,-0.3%,3.55µM*
CCOCCn1ccc2c(OCC(=O)Nc3ccc(C(N)=O)cc3)cccc2c1=O,nt,5.3%
CCCSc1nc(O)c(C2OC(=O)c3c2ccc(OC)c3OC)c(=O)n1C (centres undefined),2.8%,?
CC1(C)c2ccccc2N2CC(=O)NC21/C=C/c1ccco1 (centres undefined),0.3%,7.94µM*
CC(=O)NC(c1ccco1)c1cc(Cl)c2ccc(N(C)C)nc2c1O (centres undefined),2.5%,3.98µM*
O=[N+]([O-])c1cc(C=Nc2ccc3ccccc3c2)ccc1Br,2.2%,44.7µM*
COc1cc2[nH]c(C(=O)N(C)Cc3ccccc3)cc2c(OC)c1OC,-3.4%,-10.8%
Cc1ccc(S(=O)(=O)c2nnn3c2nc(N2CCOCC2)c2sccc23)cc1C,nt,-1.4%
c1coc(Cn2nnnc2CN2CCN(C3CCCC3)CC2)c1,2.6%,31.6µM*
c1ccc(Cn2nnnc2C(c2ccncc2)N2CCOCC2)cc1 (centres undefined),6.4%,3.7%
Cc1ccc(CCNC(=O)CCCn2c(=O)c3ccccc3n(Cc3ccccc3C)c2=O)cc1,nt,-2.1%
O=C1NN(c2ccc(Cl)c(Cl)c2)C(=O)/C1=C/c1cccc(OC(=O)c2cccs2)c1,-2.4%,40.8%
Cc1ccc(C)c(N2CCN(C(=O)CCS(=O)(=O)c3ccc4c(c3)oc(=O)n4C)CC2)c1,0.5%,39.8µM*
COc1ccc(S(=O)(=O)N2CCN(c3ccccc3OC)CC2)cc1-c1noc(C)n1,nt,4.1%
CCc1c(C)n([O-])c2c([n+]1=O)CCC2,-0.2%,3.2%
Cc1ccc2c(CN3CCC(C)CC3)cc(=O)oc2c1,-7.1%,-7.3%
Oc1c(Br)cc(Cl)cc1C=Nc1ccccc1Br,-13.4%,22.4µM*
CC(c1ccon1)N(C)Cc1cn(C)nc1-c1cccc(Cl)c1 (centres undefined),-0.4%,28.2µM*
CCc1nnc(NC(=O)CSc2ccc(-c3ccco3)nn2)s1,-1.8%,7.08µM*
COc1ccc(S(=O)(=O)CCC(=O)NCCc2ccc(C)cc2)cc1,-7.6%,31.6µM*
COc1ccc(-c2nc(S(=O)(=O)c3ccc(Cl)cc3)c(N3CCCCCC3)o2)cc1,nt,22.4µM*
CC(C)(C)C(=O)/C(=C\c1ccc([N+](=O)[O-])cc1)n1cncn1,-88.9%,2.24µM*
O=C(NCCNC(=O)c1ccccc1)c1ccccc1,1.8%,-0.8%
O=C(N/N=C/c1ccc(N2CCOCC2)o1)c1cccc(C(F)(F)F)c1,-0.8%,11.2µM*
COc1ccc(CNC(=O)[C@H](Cc2ccccc2)NC(=O)C2CCN(C(=O)[C@H](C)N)CC2)cc1,-5.9%,-35.0%
SMILES,SARS PLP yeast,Sm TGR inh
COc1ccc2ccc(O)c(CN3CC=C(c4ccccc4)CC3)c2c1,-9.9%,8.91µM*
COc1ccc(N2C(=O)CC(N3CCOCC3)C2=O)cc1 (centres undefined),-6.5%,25.1µM*
CCOC(=O)C1CCN(C(=O)c2nn(-c3ccc(OC)c(Cl)c3)c(=O)c3c2c2ccccc2n3C)CC1,nt,6.5%
CCOc1ccc(C(C)=O)cc1CSc1nnc(-c2cccs2)n1CC1CCCO1 (centres undefined),-0.7%,20µM*
CC(=O)Nc1ccc(S(=O)(=O)Nc2nccs2)cc1,2.4%,-0.1%
COc1cc(/C=N/NS(=O)(=O)c2ccc(C)c([N+](=O)[O-])c2)cc([N+](=O)[O-])c1O,0.7%,?
CN(C)C1C(=O)C(C(N)=O)=C(O)C2(O)C(=O)C3=C(O)c4c(O)cccc4C(C)(O)C3CC12 (centres undefined),5.5%,-20.6%
COc1ccc(CNC(=O)CCS(=O)(=O)c2ccc3c(c2)NC(=O)C(C)S3)cc1 (centres undefined),-1.9%,-0.9%
O=C(Cn1c(=O)oc2cc(S(=O)(=O)NCc3ccccc3)ccc21)NCc1ccccc1Cl,nt,-3.2%
Cc1cccc(C)c1NC(=O)CCS(=O)(=O)c1ccc(Br)cc1,0.0%,0.7%
CCOc1ccc(NC(=O)Cn2cnc3sc(C)c(S(=O)(=O)N4CCN(c5ccccc5OC)CC4)c3c2=O)cc1,nt,-2.7%
O=C(Cn1ncc(Cl)c(Cl)c1=O)N1CCOCC1,1.7%,-29.0%
CCOc1ccc(-n2nc(CO)c(C(=O)NCc3cccs3)n2)cc1,nt,-6.3%
CCC(C)NC(=O)c1cnn(-c2cccc(F)c2)c1-n1cccc1 (centres undefined),nt,8.2%
Cc1ccc(OCC(=O)NCC(=O)OCc2cc(=O)n3nc(C(C)C)sc3n2)cc1,nt,-8.9%
COc1cccc(S(=O)(=O)Nc2ccc(C(=O)NCc3ccco3)cc2)c1,9.6%,-21.7%
COc1ccc(Cn2c(CNC(=O)Cc3ccc(OC)c(OC)c3)nc3cccnc32)cc1,nt,1.1%
CC1Cc2ccccc2N1CC(=O)Nc1ccc(N2CCOCC2)cc1 (centres undefined),5.2%,-3.4%
Cc1ccc(-n2c(=O)c3ccc(C(=O)NCc4ccccc4Cl)cc3n(Cc3ccccc3F)c2=O)cc1,nt,8.7%
Cc1cccc(S(=O)(=O)N2CN(Cc3ccco3)c3nc4ccccc4nc32)c1,-10.0%,17.8µM*
Cc1cccc(N(C)C(=O)CCS(=O)(=O)c2ccc3c(c2)n(C)c(=O)c(=O)n3C)c1,nt,9.3%
CC1(C)C(=O)Nc2ccccc2N1C(=O)Cn1ncc(Cl)c(Cl)c1=O,0.2%,10µM*
COC(=O)CN1C(=O)CSc2ccc(S(=O)(=O)Nc3ccccc3)cc21,nt,1.3%
COc1cc(C2CC(=O)N(c3ccccc3)C3=C2C(=O)OC3)cc(OC)c1OC (centres undefined),nt,3.6%
Cc1cccc(C(=O)NCCc2nc3ccccc3n2Cc2ccc(Cl)cc2)c1,nt,6.3%
SMILES,SARS PLP yeast,Sm TGR inh
Cc1ccc(S(=O)(=O)CC(=O)c2cc(C)c(OC(=O)N(C)C)c(C)c2)cc1,1.4%,-8.9%
CCCCN(C)CCNC(=O)Cn1ncc2c3ccccc3n(CCC)c2c1=O,nt,-10.2%
COc1ccc(N=C2S/C(=C\c3ccc(OCC(=O)O)cc3)C(=O)N2CCc2c[nH]c3ccccc23)cc1,0.8%,nt
COc1ccccc1CN(Cc1cc2cc(C)ccc2[nH]c1=O)Cc1nnnn1Cc1ccco1,-3.2%,39.8µM*
CCn1cc(S(=O)(=O)c2cccc(C)c2)c(=O)c2cc(F)c(N3CCCC(C)C3)cc21 (centres undefined),nt,1.3%
Cc1[nH]c(=O)[nH]c(=O)c1/C=N/NC(=O)CCCCCNC(=O)OC(C)(C)C,1.3%,9.7%
O=C(CN1C(=O)CC(c2ccco2)Sc2ccccc21)NCC1CCCO1 (centres undefined),-5.3%,12.6µM*
CCOc1ccc(Nc2nc(N)c(C(=O)c3ccccc3Cl)s2)cc1,nt,-1.8%
CCCCn1c(C)c(C(=O)OCC)c2c(CN3CCOCC3)c(O)ccc21,-2.9%,39.8µM*
CCN1C(=O)[C@H]2[C@@H](c3ccc(-c4ccc(F)cc4)c(OC)c3)N[C@@](C)(C(=O)OC)[C@H]2C1=O,2.5%,15.8µM*
Cc1c(C)[n+](=O)c2c(n1[O-])C(Br)CCC2Br (centres undefined),8.3%,39.8µM*
COc1ccc2[nH]c(=O)c(CN(Cc3cccs3)Cc3nnnn3Cc3ccccc3)cc2c1,2.2%,-0.1%
